# In PubChem BioAssay AID504834 (National Center for Advancing Translational Sciences (NCATS), 2011):
# Hit rate of the full screen: of about 320,000 compounds, about 22,000 (6.9%) were called active. Entries that show only a call come without a potency. Inconclusive results (about 27%) are left out. Only a selection was taken, and actives are over-represented in it overall. Values without a mark were called inactive. The call rests on the fitted dose curve; in most records, active means well fitted inhibition curve with a large enough effect; inconclusive means small, poorly fitted or top-dose-only effect, or another doubt; inactive means no such curve, though single readings can be large or run the other way.
# Test: Primary qHTS for delayed death inhibitors of the malarial parasite plastid, 96 hour incubation
# Settings: P. falciparum luciferase reporter growth; series mostly up to 28.7 µM
# How it was run: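 Two-generation exposure (96 h) targets delayed-death phenotype. Reporter parasites carrying integrated firefly luciferase, in red cells at 2% hematocrit and 0.05% parasitemia final, kept at 37 C, 5% CO2; luminescence loss indicates inhibition.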
# Potency means the concentration at half of the fitted maximal effect.
SMILES,Potency,"activity change, negative = inhibition"
O=C(Nc1nc2ccccc2s1)c1ccc2c(c1)OCO2,inactive,
O=C(Nc1ccc2c(c1)OCCO2)C(c1ccc(F)cc1)N1CCCCC1 (centres undefined),8.28 µM (active),
CCOc1ccc(C(=O)N(Cc2ccc(N(C)C)cc2)C2CCS(=O)(=O)C2)cc1 (centres undefined),,17.3% [at 5.75 µM]
COc1ccc(OCCC(=O)c2ccc(OC)cc2)cc1,inactive,
COCCCNC(=O)Cc1ccc(-n2c(C)nc3cccnc32)cc1,inactive,
CN(CCO)c1ccc(/C=N/Nc2nncc3ccccc23)cc1,inactive,
Cn1c(CCC(=O)Nc2ccccc2F)nnc1SCC(=O)Nc1ccccc1Cl,inactive,
CCOc1ccc(NC(=O)CN(C)C(=O)c2c(C)noc2C)cc1OCC,inactive,
CCOc1ccc(C(=O)COC(=O)c2ccc(-n3cnnn3)cc2)cc1,inactive,
COc1cc(C(=S)NCc2ccccc2)cc(Br)c1O,inactive,
O=c1[nH]c(CSc2ccccc2)nc2c1oc1ccccc12,5.22 µM (active),
OC(CNC1CCCC1)COc1ccc(F)cc1 (centres undefined),inactive,
Cc1ccc(NC(=O)CCNS(=O)(=O)c2ccc3c(c2)oc(=O)n3C)cc1C,inactive,
O=C(CS(=O)(=O)c1cn(Cc2ccc(Cl)cc2)c2ccccc12)N1CCOCC1,8.28 µM (active),
O=C(NCc1cc(C(F)(F)F)cc(C(F)(F)F)c1)C1CC(c2cccc(F)c2)=NO1 (centres undefined),inactive,
O=C(/C=C/c1cccc([N+](=O)[O-])c1)N1CCN(Cc2ccccc2)CC1,inactive,
CCOC(=O)c1c(NC(=O)CCl)sc(C(=O)N(CC)CC)c1C,9.28 µM (active),
O=c1[nH]c2ccc(S(=O)(=O)N3CCCC3)cc2[nH]1,inactive,
Cc1ccc(S(=O)(=O)N(C)C)cc1NC(=O)C1Cc2ccccc2CN1C(=O)c1ccco1 (centres undefined),inactive,
CC1CCN(C(=O)Cn2cc(C(=O)c3ccco3)c3ccccc32)CC1,10.4 µM (active),
Cn1c(=O)oc2cc(S(=O)(=O)N3CCC(C(=O)Nc4ccc(OC(F)(F)F)cc4)CC3)ccc21,inactive,
Oc1c(CN2CCCC2)cc(COCc2ccccc2)c2cccnc12,2.08 µM (active),
O=C1CC(N2CCN(C(c3ccccc3)c3ccccc3)CC2)C(=O)N1 (centres undefined),inactive,
Cc1ccc(-c2cc(=O)c3ccc(Cl)cc3[nH]2)cc1,inactive,
Nn1c(Cc2cccc3ccccc23)nnc1SCC(=O)N1CC(=O)Nc2ccccc21,inactive,
COc1ccc(-n2nc(C(=O)Nc3cc(OC)c(OC)c(OC)c3)c3ccccc3c2=O)c(OC)c1,8.28 µM (active),

SMILES,Potency,"activity change, negative = inhibition"
COc1ccc(C2NC(=O)C(=O)/C2=C(\O)c2ccc(Cl)cc2)cc1OC (centres undefined),inactive,
CC(=O)Nc1ccc(NC(=O)CSc2ncnc3c2cnn3Cc2ccccc2)cc1,inactive,
O=C(CSc1n[nH]c(-c2cccnc2)n1)Nc1ccc(Cl)cc1,inactive,
COc1ccc(CNC(=O)C2CC(c3ccc(C(F)(F)F)cc3)=NO2)cc1 (centres undefined),inactive,
c1ccc(-c2nnc(N3CCOCC3)c3ccccc23)cc1,inactive,
COc1cc(C=O)c(Br)cc1OCC(=O)NCc1ccccc1,11.7 µM (active),
CCCCc1nc(SCC(=O)Nc2nnc(C(C)C)s2)n[nH]1,inactive,
CC(C)c1nnc(NC(=O)COC(=O)/C=C/c2ccc([N+](=O)[O-])cc2)s1,inactive,
CCN1CCN(C(=O)N(Cc2ccc(Cl)cc2)S(=O)(=O)c2ccc(C)cc2)CC1,inactive,
CC(CCc1ccccc1)NC(=O)COC(=O)c1ccc(F)cc1 (centres undefined),inactive,
COc1cccc(NC(=O)COC(=O)/C=C/c2ccco2)c1,inactive,
COc1ccc(C(=O)O)cc1S(=O)(=O)NCc1cccnc1,inactive,
Cc1csc(NC(=O)C2=COCCO2)n1,inactive,
CCOC(=O)c1csc(NC(=O)Nc2cccc(OC)c2)n1,inactive,
CNC(=O)CSc1nnnn1-c1ccc(C)cc1C,inactive,
CC(=O)c1c(C)n(-c2ccc(N(C)C)cc2)c2ccc(OCC(N)=O)cc12,9.28 µM (active),
CCCc1c(C(=O)N/N=C(\C)CCc2ccc(OC)cc2)nnn1-c1nonc1N,inactive,
Cn1cccc1C(=O)N1CCc2ccccc2C1,inactive,
COc1ccc(NC(=O)CNC(=O)Cc2ccccc2)cc1OC,inactive,
O=C1CSC(=S)N1c1ccc(Cl)c(Cl)c1,inactive,
CCOC(=O)C1(Cc2cccc(OC)c2)CCN(Cc2csc(C(C)=O)c2)CC1,inactive,
Cc1ccc(NC(=O)C2CC(c3ccc(F)cc3)=NO2)cc1 (centres undefined),4.15 µM (active),
Cc1cccc(NC(=O)NC2(C)CCS(=O)(=O)C2)c1 (centres undefined),inactive,
CCn1c(SCC(=O)NC2CCCC2)nnc1-c1ccoc1C,inactive,
CS(=O)(=O)c1ccc(Cl)c(NC(=O)COC(=O)c2ncc(Cl)c(Cl)c2Cl)c1,inactive,
CCN(CC)c1ccc(NC(=O)CN2C(=O)NC3(CCc4ccccc43)C2=O)cc1 (centres undefined),inactive,

SMILES,Potency,"activity change, negative = inhibition"
COc1cc(Cl)c(C)cc1NC(=O)CN1CCCCCC1,inactive,
O=C(N/N=C/c1cccnc1)c1cc2ccccc2cc1O,inactive,
O=C(O)c1ccccc1OCc1ccccc1Cl,inactive,
COc1ccccc1C(=O)OCC(=O)NCCNC(=O)COC(=O)c1ccccc1OC,inactive,
CC1(C)NC(=O)N(CC(=O)Nc2cc(C(F)(F)F)cc(C(F)(F)F)c2)C1=O,inactive,
Nc1c(N(CCCO)C(=O)C2CCCC2)c(=O)[nH]c(=O)n1Cc1ccccc1,inactive,
Cc1cnc(C(=O)N2CCCC(N3CCN(c4ccccc4F)CC3)C2)cn1 (centres undefined),inactive,
Cc1ccc(-n2c(SCC(=O)N/N=C/C=C/c3ccccc3[N+](=O)[O-])nc3ccccc3c2=O)cc1,10.4 µM (active),
Cc1ccc(-c2cc(=O)c3ccc(F)cc3[nH]2)cc1,2.94 µM (active),
Cc1c(C(=O)OCC(=O)N2CCCC2=O)oc2ccccc12,inactive,
O=C(COC(=O)Cc1c[nH]c2ccccc12)NCCc1ccccc1,inactive,
CCN(CC)C(=O)Oc1ccc(Br)cc1C(=O)Nc1ccc(F)c(Cl)c1,11.7 µM (active),
Cc1cccc(NC(=O)Cn2cc(C(=O)c3ccco3)c3ccccc32)c1,inactive,
O=C(Nc1ccc(F)cc1)C1CCCN(S(=O)(=O)c2ccc(-n3cnnn3)cc2)C1 (centres undefined),inactive,
COc1cccc(NC(=O)CCNS(=O)(=O)c2ccc3c(c2)oc(=O)n3C)c1,7.38 µM (active),
CC(=O)Nc1ccc(S(=O)(=O)N2CCn3cccc3C2C)cc1 (centres undefined),inactive,
O=C1NN(c2ccccc2)C(=O)/C1=C/c1ccc(-c2cccc(C(=O)O)c2)o1,inactive,
O=C(CN(Cc1ccccc1)C(=O)CCC(=O)Nc1ccccn1)NCCc1ccccc1,13.1 µM (active),
COc1ccc(C(=O)NCCNc2ccc([N+](=O)[O-])cn2)cc1,inactive,
O=C(NC1CCN(C(=S)Nc2ccc(Cl)cc2)CC1)C1CCCCC1,inactive,
O=C(OCc1nnc(-c2ccccc2)o1)c1cc(=O)[nH]c2ccccc12,inactive,
COc1cc(C(=O)N(Cc2ccc(N(C)C)cc2)C2CCS(=O)(=O)C2)cc(OC)c1OC (centres undefined),inactive,
Cc1cc(Cl)ccc1OCCCC(=O)Nc1cccc(-n2cnnn2)c1,inactive,
CCOC(=O)C1(Cc2cccc(OC)c2)CCN(C(C)CC(C)(C)O)CC1 (centres undefined),inactive,
Cc1ccc(C(O)P(=O)(OC(C)C)c2ccc(N(C)C)cc2)cc1 (centres undefined),inactive,
CC(C)(C)c1cc[n+](-c2[nH]c(=O)sc2/C=N/N=C(\[O-])c2ccccc2)cc1,inactive,

SMILES,Potency,"activity change, negative = inhibition"
COc1cccc(/C=C/C(=O)OCC(=O)N2CCN(c3ccccc3)CC2)c1,inactive,
CSCCC(NS(=O)(=O)c1ccc2c(c1)oc(=O)n2C)C(=O)NCc1ccccc1 (centres undefined),inactive,
COc1ccc(NC(=O)C2COc3ccccc3O2)cc1 (centres undefined),1.17 µM (active),
CC(C)(C)OC(=O)NNc1c2ccccc2nc2ccccc12,inactive,
CCOC(=O)N1CCN(CC(=O)Nc2ccc(F)cc2)CC1,inactive,
C#CC(C)(C)NC(=O)CSc1nc2c(c(=O)n(C)c(=O)n2C)n1CCCC,inactive,
O=C(CCc1c[nH]c2ccccc12)NCCOc1ccccc1,inactive,
O=C(NC1CCCCC1)c1cc([N+](=O)[O-])ccc1N1CCOCC1,inactive,
CCn1c(SCC(=O)Nc2ccccc2F)nc2c(c1=O)SC(C)C2 (centres undefined),11.7 µM (active),
COc1ccc(Nc2nc(Cl)nc(NCc3ccco3)n2)cc1,inactive,
O=C(c1ccco1)N1CCN(C(=O)C2CC(c3ccc(Cl)c(Cl)c3)=NO2)CC1 (centres undefined),5.86 µM (active),
CSc1ncc(C(=O)NCCCc2ccccc2)c(C)n1,inactive,
O=C(NC1CC2CCCC(C1)N2C(=O)N1CCCCC1)C1CCCCC1 (centres undefined),14.7 µM (active),
CCCOP(=O)(c1ccc(N(C)C)cc1)C(O)c1cc(OC)c(OC)c(OC)c1 (centres undefined),10.4 µM (active),
CC(NCCc1ccc(S(N)(=O)=O)cc1)C(=O)NCc1ccccc1 (centres undefined),inactive,
COc1ccc(C(=O)CCC(=O)Nc2cccnc2)c(OC)c1,inactive,
Cc1ccc2c(cnn2C(=O)CCC(=O)NC2CCCC2)c1,inactive,
O=C(Cc1c(F)cccc1Cl)N1CCN(C(=O)c2ccco2)CC1,inactive,
COC(=O)C1=C(N)Oc2cc(C)oc(=O)c2C1c1cccnc1 (centres undefined),inactive,
CCN(CC)CCN(C(=O)c1ccc(S(=O)(=O)N2CCOCC2)cc1)c1nc2cc3c(cc2s1)OCCO3,inactive,
Cc1ccc(CNC(=O)C(=O)c2cn(CC(=O)N3CCOCC3)c3ccccc23)cc1,inactive,
N#Cc1ccccc1-n1c(N)c(C(=O)N2CCCC2)sc1=S,3.7 µM (active),
CCOC(=O)Cn1c(O)c(N=NC(=O)CNC(=O)Cc2ccccc2)c2ccccc21,inactive,
CC(=O)Nc1ccc(C(=O)CSc2nc3ccc(C)cc3[nH]2)cc1,inactive,
O=C(/C=C/c1cccc([N+](=O)[O-])c1)OCC(=O)N1CCOCC1,inactive,
CCCN(CC(=O)Nc1ccccc1C)C(=O)c1ccc2[nH]c3c(c2c1)CC(C)CC3 (centres undefined),13.1 µM (active),
